{"source": "PubChem BioAssay AID504465", "about": "(National Center for Advancing Translational Sciences (NCATS), 2011)", "note": "In all, about 2,100 compounds went through this assay and about 210 (10%) were called active. Not shown: some 53% with an inconclusive outcome. The call rests on the fitted dose curve; in most records, active means well fitted inhibition curve with a large enough effect; inconclusive means small, poorly fitted or top-dose-only effect, or effect the other way; inactive means no such curve, though single readings can be large or run the other way. This is one part of the list. Potency means the concentration at half of the fitted maximal effect."}
{"assay": "IN Cell qHTS Assay for Inhibitors of the mTORC1 Signaling Pathway in MEF (Tsc2-/-, p53-/-) Cells: Sytravon; further: nearly all actives have a fitted effect of over 60% in size;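 on activity, negative = inhibition: plate controls were DMSO wells for no effect and 7.5 nM rapamycin full pathway inhibition for full effect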", "conditions": "phospho-rpS6 immunofluorescence, 24 h; series mostly up to 38.3 µM; activity, negative = inhibition: at the top concentration", "procedure,_shortened": "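Tsc2-/-, p53-/- MEFs (empty-vector) treated with compound 24 h at 37 degree Celsius, then fixed and stained for phospho-rpS6 Ser235/236 (Alexa-488) plus Hoechst. Reported as % positive cells, thresholds set against 7.5 nM rapamycin and DMSO wells.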"}
{"compound": "CC(=O)c1cccc(NC(c2ccc(F)cc2)c2nnc(-c3ccccc3)o2)c1", "note": "(centres undefined)", "activity, negative = inhibition": "0% (inactive)"}
{"compound": "CN(c1ccccc1)S(=O)(=O)c1ccc(NC(=O)c2nc(S(C)(=O)=O)ncc2Cl)cc1", "Potency": "0.736 µM (active)"}
{"compound": "CCOCCc1nn2c(=O)cc(COC(=O)c3ccc(NC(=O)c4cccs4)cc3)nc2s1", "activity, negative = inhibition": "-7.25% (inactive)"}
{"compound": "O=C(Nc1ccc(C(F)(F)F)cc1)c1cc(S(=O)(=O)NC2CCCCC2)ccc1F", "activity, negative = inhibition": "6.25% (inactive)"}
{"compound": "CCSc1oc(-c2ccc(F)cc2)nc1S(=O)(=O)c1ccc(C)cc1", "activity, negative = inhibition": "-11.9% (inactive)"}
{"compound": "CCOc1ccccc1NC(=O)c1c(NCc2cccs2)sc2c1CCC(C)C2", "note": "(centres undefined)", "activity, negative = inhibition": "0% (inactive)"}
{"compound": "CCCN1C(=O)CN(C2CCCCCC2)C(=O)C1c1ccc(OCC)c(OC)c1", "note": "(centres undefined)", "activity, negative = inhibition": "6.25% (inactive)"}
{"compound": "O=C(Nc1ccc(C(F)(F)F)cc1)C1CCCN(S(=O)(=O)c2cccc3cccnc23)C1", "note": "(centres undefined)", "activity, negative = inhibition": "-23.6% (inactive)"}
{"compound": "O=C1c2[nH]nc(-c3ccccc3O)c2C(c2ccc(Cl)cc2)N1CCc1ccccc1", "note": "(centres undefined)", "activity, negative = inhibition": "-15.5% (inactive)"}
{"compound": "COc1ccc(OC)c(NC(=O)CN2C(=O)COc3ccc(S(=O)(=O)NC4CCCC4)cc32)c1", "activity, negative = inhibition": "0% (inactive)"}
{"compound": "CC(CNC(=O)c1ccc2nc(CCc3ccccc3)oc2c1)c1ccccc1", "note": "(centres undefined)", "activity, negative = inhibition": "-0.769% (inactive)"}
{"compound": "COc1ccc(NC(=O)CCc2nc3c(C)nn(-c4ccc(C)cc4)c3n(C)c2=O)cc1", "activity, negative = inhibition": "-1.68% (inactive)"}
{"compound": "CCOC(=O)c1cc(S(=O)(=O)NCc2ccc(OC)cc2)[nH]n1", "activity, negative = inhibition": "-9.55% (inactive)"}
{"compound": "CCOc1ccc(C2CC(=O)c3c([nH]c(C(=O)OCc4ccccc4)c3C)C2)cc1", "note": "(centres undefined)", "Potency": "16.5 µM (active)"}
{"compound": "Cc1cc(=O)n(CC(=O)N2CCN(c3ccccc3F)CC2)c2c1c(C)nn2C", "activity, negative = inhibition": "-5.56% (inactive)"}
{"compound": "CCCN1C(=O)c2[nH]nc(-c3ccccc3O)c2C1c1ccc(OCc2ccccc2)c(OC)c1", "note": "(centres undefined)", "activity, negative = inhibition": "-29% (inactive)"}
{"compound": "CCCCN1C(C(=O)c2ccccc2)=C(OC(C)=O)c2ccccc2S1(=O)=O", "activity, negative = inhibition": "-15.5% (inactive)"}
{"compound": "Cc1ccc2occ(CC(=O)Nc3ccc(Cl)c(C(F)(F)F)c3)c2c1", "Potency": "13.1 µM (active)"}
{"compound": "COc1ccc(CCN2C(=O)c3[nH]nc(-c4ccccc4O)c3C2c2ccccc2)cc1", "note": "(centres undefined)", "activity, negative = inhibition": "-4.54% (inactive)"}
{"compound": "COc1ccc(-n2nc3c(N4CCCC(C(=O)NCc5ccccc5C)C4)nnc(C)c3c2C)cc1", "note": "(centres undefined)", "Potency": "5.85 µM (active)"}
{"compound": "O=C(NCCc1ccccc1Cl)c1sc2ncccc2c1-n1cccc1", "activity, negative = inhibition": "1.3% (inactive)"}
{"compound": "Cc1ccc(NC(=O)c2c(C)oc3ccc(O)c(CN4CCCCCC4)c23)c(C)c1", "activity, negative = inhibition": "1.43% (inactive)"}
{"compound": "O=C(Nc1ccc(Cl)c(C(F)(F)F)c1)c1ccc2c(c1)CCN2S(=O)(=O)c1ccccc1", "activity, negative = inhibition": "-10.2% (inactive)"}
{"compound": "CN1CCN(C2(CNC(=O)COc3ccc(C(C)(C)C)cc3)CCCCC2)CC1", "Potency": "14.7 µM (active)"}
{"compound": "O=C(CSc1nc(-c2ccccc2)[nH]c1-c1ccccc1)Nc1ccc2c(c1)OCO2", "activity, negative = inhibition": "-14.4% (inactive)"}
{"compound": "Cc1cccc(NC(=O)c2ccc(F)c(S(=O)(=O)NCc3ccc4c(c3)OCO4)c2)c1", "activity, negative = inhibition": "6.25% (inactive)"}
{"compound": "COc1cc(Nc2nc(SCC(=O)c3ccc(Cl)c(Cl)c3)nc3ccccc23)cc(OC)c1", "activity, negative = inhibition": "-6.06% (inactive)"}
{"compound": "Cc1ccc(C(=O)c2cn(CC(=O)NCc3ccccc3Cl)c3nc(C)ccc3c2=O)cc1", "activity, negative = inhibition": "1.08% (inactive)"}
{"compound": "CC1CCN(C(=O)CN2c3ccc(C(C)C)cc3-c3ccccc3S2(=O)=O)CC1", "activity, negative = inhibition": "-27% (inactive)"}
{"compound": "CCc1cccc(NC(=O)Cn2c(=O)n(CCC(=O)NCc3ccccc3Cl)c(=O)c3sccc32)c1", "activity, negative = inhibition": "-100% (inactive)"}
{"compound": "CC1CCCCN1CCCNC(=O)c1cc(Sc2cccc(Cl)c2)nc2ccccc12", "note": "(centres undefined)", "activity, negative = inhibition": "6.25% (inactive)"}
{"compound": "COc1ccc(/C=C/C(=O)Nc2ccc3nc4c(c(Nc5ccccc5OC)c3c2)CCCC4)cc1", "Potency": "2.07 µM (active)"}
{"compound": "O=C(Nc1cc(Cl)cc(Cl)c1)c1ccc(F)c(S(=O)(=O)N2CCCCCC2)c1", "activity, negative = inhibition": "6.25% (inactive)"}
{"compound": "CC1CCN(S(=O)(=O)c2ccc3nc(Nc4cccc(C(F)(F)F)c4)ccc3c2)CC1", "activity, negative = inhibition": "-8.63% (inactive)"}
{"compound": "CCOc1ccc(S(=O)(=O)Nc2cc(Cl)ccc2OC)c2cccnc12", "activity, negative = inhibition": "-6.32% (inactive)"}
{"compound": "CCOC(=O)c1c(C)[nH]c(CCC(=O)Nc2cc(C)cc(C)c2)c1C", "activity, negative = inhibition": "-3.85% (inactive)"}
{"compound": "CC(=O)Nc1cccc(NC(=O)C(=O)NCCc2sc(-c3ccccc3)nc2C)c1", "Potency": "2.33 µM (active)"}
{"compound": "Cc1ccc(NC(=O)Cc2coc3ccc(C(C)C)cc23)cc1Cl", "activity, negative = inhibition": "-9.6% (inactive)"}
{"compound": "O=C(Nc1ccc(F)c(F)c1)c1cc(S(=O)(=O)N2CCc3ccccc32)ccc1F", "activity, negative = inhibition": "6.25% (inactive)"}
{"compound": "Cc1cccc(CS(=O)(=O)c2ncc(Cl)c(C(=O)NCc3ccccc3)n2)c1", "Potency": "18.5 µM (active)"}
{"compound": "COc1ccc(OC)c(NC(=O)c2nc(S(=O)(=O)Cc3ccc(F)cc3)ncc2Cl)c1", "Potency": "2.33 µM (active)"}
{"compound": "CCOc1ccc(NC(=O)CSc2c3c(nc4ccccc24)CCCC3)cc1", "activity, negative = inhibition": "-97% (inactive)"}
{"compound": "CCCS(=O)(=O)c1ncc(Cl)c(C(=O)Nc2scc(-c3ccccc3)c2C(=O)OCC)n1", "activity, negative = inhibition": "-21.1% (inactive)"}
{"compound": "CCCCOc1cccc(C2c3c(-c4cc(C)ccc4O)n[nH]c3C(=O)N2CCOC)c1", "note": "(centres undefined)", "activity, negative = inhibition": "-12.8% (inactive)"}
{"compound": "Cc1ccc(C)c(N2CCN(C(=O)C3CCN(c4nc5ccc(C)cc5[nH]4)CC3)CC2)c1", "activity, negative = inhibition": "0.961% (inactive)"}
{"compound": "COc1ccc(CNCCC(c2ccc(C)cc2)c2ccco2)cc1", "note": "(centres undefined)", "activity, negative = inhibition": "-100% (inactive)"}
{"compound": "Cc1nn(CCCC(=O)NCCc2ccc(Cl)cc2)c(=O)c2c1sc1ccccc12", "Potency": "11.7 µM (active)"}
{"compound": "O=S(=O)(c1ccccc1F)N1CCC(Oc2ccc(-n3cnnn3)cc2)CC1", "activity, negative = inhibition": "1.79% (inactive)"}
{"compound": "COc1ccccc1CNS(=O)(=O)c1cc(C(=O)Nc2cccc(C(F)(F)F)c2)ccc1F", "activity, negative = inhibition": "6.25% (inactive)"}
{"compound": "CCCS(=O)(=O)N1CC(=O)N(c2ccccc2C)C(C)(C(=O)NC2CCCC2)C1", "note": "(centres undefined)", "activity, negative = inhibition": "-15% (inactive)"}
{"compound": "CN(C)C1(CNC(=O)COc2ccc(C(C)(C)C)cc2)CCCCC1", "activity, negative = inhibition": "-7.34% (inactive)"}
{"compound": "Cc1ccc(S(=O)(=O)Cc2ccc(C(=O)N3CCN(c4cccc(C)c4C)CC3)o2)cc1", "activity, negative = inhibition": "0% (inactive)"}
{"compound": "CCCn1c(=O)sc2cc(NC(=O)c3ccc(OC)c(Br)c3)ccc21", "activity, negative = inhibition": "17% (inactive)"}
{"compound": "COc1ccc(CCNC(=O)C(C)n2nc(C)c3sc4ccccc4c3c2=O)c(OC)c1", "note": "(centres undefined)", "Potency": "4.65 µM (active)"}
{"compound": "CCc1nnc(NC(=O)c2nc(S(=O)(=O)Cc3ccc(C)cc3)ncc2Cl)s1", "Potency": "20.7 µM (active)"}
{"compound": "COc1ccccc1Nc1c2c(nc3ccc(NC(=O)c4cccc(OC)c4OC)cc13)CCCC2", "Potency": "5.85 µM (active)"}
{"compound": "Cc1cn2c(=O)cc(COC(=O)c3ccc(NC(=O)COc4ccccc4C)cc3)nc2s1", "activity, negative = inhibition": "0% (inactive)"}
{"compound": "Cc1c2cnn(CC(=O)NCc3ccccc3)c(=O)c2c(C)n1Cc1cccc(Cl)c1", "activity, negative = inhibition": "-19.8% (inactive)"}
{"compound": "CC(C)CCN(C(=O)Nc1ccc(Cl)c(Cl)c1)C1CCN(C(C)C)CC1", "activity, negative = inhibition": "6.25% (inactive)"}
